Data from PubChem BioAssay AID1256 (The Scripps Research Institute Molecular Screening Center, 2008).
This is one part of the list. Values without a mark were called inactive. Cut-off read from the data, not from the text of the source: active = inhibition above about 20%; inactive = the rest.

Biological target: Neuropeptide Y receptor type 1 (Homo sapiens) (UniProt P25929)
Test: blockade of human NPY-Y1 in cells – counter-screen for NPY-Y2 antagonist project (AID 1256);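 note: cells challenged with NPY then isoproterenol with cAMP sensed through a CNG channel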
Conditions: cell-based NPY-Y1 antagonism counterscreen; at 3.6 µM; hits give high values

Chain of Neuropeptide Y receptor type 1 (Homo sapiens) (P25929 whole entry, looked up): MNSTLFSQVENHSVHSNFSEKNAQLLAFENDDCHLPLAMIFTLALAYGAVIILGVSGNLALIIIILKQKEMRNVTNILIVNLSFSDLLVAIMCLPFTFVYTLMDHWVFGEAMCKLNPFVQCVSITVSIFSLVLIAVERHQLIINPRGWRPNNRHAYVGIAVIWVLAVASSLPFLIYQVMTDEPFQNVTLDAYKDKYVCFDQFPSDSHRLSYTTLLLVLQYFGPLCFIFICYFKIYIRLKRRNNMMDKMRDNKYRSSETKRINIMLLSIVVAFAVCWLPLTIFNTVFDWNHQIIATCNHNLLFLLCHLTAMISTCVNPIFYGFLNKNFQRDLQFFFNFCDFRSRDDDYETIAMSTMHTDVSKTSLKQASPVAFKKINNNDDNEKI

Which inhibition does the source give for O=C(COC(=O)c1ccccc1)Nc1ccc(Cl)cc1C(=O)c1ccccc1 here?
Its inhibition is 17.5%.
